Screens as filed in PubChem BioAssay.
Most compounds without a hit are left out; they make up all but 1.2% or so of the library.
RXFP1 antagonist – RXFP1 (human) relaxin receptor antagonism; Q9HBX9; AID 1259400; HEK293-RXFP1, relaxin-stimulated cAMP HTRF, 30 min; active compounds read low; activity change, negative = inhibition, % at 57.5 µM; 350,000 compounds, 0.59% hits;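 active = activity change of -60% or lower, but not beyond a set lower limit; inconclusive = change between -60% and -40%, or beyond the set limit; inactive = change above -40%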
Akt phos inh – blocks phosphorylation of Akt; AID 651550; activity change, % for hits at 50 µM; Neuro2A IGF-stimulated pAkt S473 HTRF, 20 min; active compounds read low; 360,000 compounds, 0.32% hits; in the data active = activity change below about -80%; inconclusive = mostly about -51% to -80%
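Single-point screen (50 µM final compound) in Neuro2A cells stimulated 20 min with 6 nM IGF at 37 deg C. After lysis, Ser473-phosphorylated Akt read by HTRF (ex 330 nm, em 615/665 nm) as the 665/615 ratio.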
gsp agonist – gsp mutant agonism; 340,000 compounds, 0.13% hits; gsp mutant cells, cAMP HTRF, 30 min; Potency, µM (highest dose often 76.9 µM), hits mostly activators; AID 624287; active = well fitted activation curve with a large enough effect; inconclusive = small, poorly fitted or top-dose-only effect, or another doubt; inactive = no such curve, though single readings can be large or run the other way; cell line not stated here;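 note: phosphodiesterase inhibitor Ro 20-1724 added with compounds to block cAMP breakdown; nearly all actives have a fitted effect of over 60% in size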
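Cells in DMEM/10% FBS with G418 were pretreated with compounds in DMSO plus […] (300 uM stock) for 30 min at 37C. cAMP was measured by HTRF (cAMP-d2 plus anti-cAMP antibody-K) after 30 min at room temperature.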
gsp antagonist – antagonists of gsp mutant (McCune-Albright syndrome). gsp-mutant cells, cAMP HTRF, 30 min. Potency, µM (titrated, usually from 76.9 µM), actives largely listed as inhibitors. 340,000 compounds, 0.4% hits. AID 624288; calls by dose curve; cell line not stated here;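 note: intracellular cAMP measured with PDE inhibitor Ro 20-1724 present during compound exposure; nearly all actives have a fitted effect of over 65% in size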
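Measurement of cellular cAMP by homogeneous time-resolved fluorescence following a 30 min compound exposure at 37C. The PDE inhibitor […] was present throughout; the assay buffer was DPBS with 0.05% BSA and 0.005% Tween 20.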
RXFP1 agonist – agonists of human relaxin receptor RXFP1; HEK293T-RXFP1 cAMP TR-FRET, 30 min; response scale: percent of porcine relaxin response, buffer zero; Potency, µM (doses to about 57.5 µM), hits mostly activators; 370,000 compounds, 0.3% hits; AID 2676; active = well fitted activation curve with a large enough effect; inconclusive = small, poorly fitted or top-dose-only effect; note: nearly all actives have a fitted effect of over 60% in size
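Agonist response is measured as cAMP accumulation in an RXFP1-transfected HEK293T line under PDE4 inhibition. Values are scaled between buffer-only and 29 nM porcine relaxin, and EC50s come from standard Hill equation fits.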
A number is an active result; 0 = inactive; ? = inconclusive; - = no result shown; [ ] = another dose, or the depositor's remark.

SMILES	RXFP1 antagonist	Akt phos inh	gsp agonist	gsp antagonist	RXFP1 agonist
CCOC(=O)Cn1ncc2c(=O)oc3ccccc3c21	0	0	0	0	0
Cn1c(=O)c2[nH]c(CN(Cc3ccccc3)Cc3ccccc3)nc2n(C)c1=O	0	0	0	0	0
Cc1ccccc1OCC(=O)Nc1ccc2nc(SCC(=O)N3CCCC3)sc2c1	-86	-	-	-	0
N#C/C(=C1\SCC(c2ccccc2Cl)S1)n1ccnc1 (configuration not stated)	0	-	-	-	-
CCS(=O)(=O)N1CCCC(C(=O)NC2CCCCC2C)C1 (configuration not stated)	0	-110%	0	0	0
COc1ccc2[nH]c3c(=O)n(CCCCC(=O)N4CCC(C(N)=O)CC4)c(=S)[nH]c3c2c1	-94.6	0	0	0	0
COc1ccc(NS(=O)(=O)c2ccc3c(c2)Cc2ccccc2-3)cn1	0	0	0	28.2µM	0
COc1ccc(CC(CC(=O)O)C(=O)Nc2ccc(Cl)c(Cl)c2)cc1 (configuration not stated)	0	0	0	18µM	0
Cc1nn2c(C)c(C(=O)NC(C)(C)C)cnc2c1-c1ccc(F)cc1	0	-	-	-	0
COc1ccc(-c2nnc(SCc3ccccn3)n2C)cc1	0	-107.0%	0	0	0
NC[C@H]1O[C@H](O[C@H]2[C@H](O)[C@@H](O[C@H]3O[C@H](CO)[C@@H](O)[C@H](N)[C@H]3O)[C@H](N)C[C@@H]2N)[C@H](N)[C@@H](O)[C@@H]1O	0	-	-	-	-
Cc1ccc2[nH]c(CSc3nnc(NC(=O)COc4ccccc4)s3)cc(=O)c2c1	0	-	-	-	0
COc1ccccc1CNC(=O)c1ccc2c(=O)n(CCCN3CCCC3=O)c(=S)[nH]c2c1	-64.8	0	0[15.4 µM]	0	0
CCn1nnc2cc(C(=O)Nc3cc(C)ccc3C)ccc21	0	-	-	-	0
COc1ccc(Cl)cc1C(=O)Nc1ccc(NC(C)=O)cc1	0	0	0	35µM	0
O=c1[nH]nc(Sc2ncnc3sccc23)n1CCc1ccccc1	0	-98.8%	?	0	0
CN(C)CCN(Cc1ccco1)C(=O)c1cc2c(s1)-c1ccccc1OC2	0	-	-	-	0
CC(C)(C)C1CCc2c(sc(NC(=O)C3CC=CCC3C(=O)O)c2C#N)C1 (configuration not stated)	0	0	0	40µM	0
COc1ccc(OC)c(NC(=O)c2cccc(N3C(=O)C4C5C=CC(C6CC56)C4C3=O)c2)c1 (configuration not stated)	0	0	0	28.2µM	0
CC(C)(C)c1csc(NNC(=O)c2ccc(Cl)cc2)n1	-95	0	0	0	0
Cc1cccc(OCc2nnc(SCC(=O)Nc3ccc(C)cc3C)o2)c1	-	-	-	-	0
O=C1NC(c2ccccc2)(c2ccccc2)C(=O)N1COP(=O)(O)O	0	-	-	-	-
Cc1ccc2sc(N(CCCN(C)C)C(=O)c3ccc(Br)s3)nc2c1C	-77	0	0[15.4 µM]	0	0
COc1ccc(S(=O)(=O)NCCS(=O)(=O)N2CCN(c3ccccc3)CC2)cc1C	-	-	-	-	0
CNC(=O)C1CCC(Cn2c(=O)c3sccc3n(CC(=O)NCc3cccc(OC)c3)c2=O)CC1 (configuration not stated)	0	-	-	-	0
SMILES	RXFP1 antagonist	Akt phos inh	gsp agonist	gsp antagonist	RXFP1 agonist
Cc1cc(C)cc(C(=O)NC(=S)Nc2ccc(-c3cc4ccccc4oc3=O)cc2)c1	0	0	0	0	0
c1ccc(N2CC3CCc4ccccc4C3=N2)cc1 (configuration not stated)	0	0	10µM	0	0
Brc1ccc(OCc2ccccc2)c(CNCc2ccncc2)c1	-89	0	0	?	0
CC(C)(C)NCC(O)COc1ccccc1OCC1CCCO1 (configuration not stated)	0	-	-	-	-
CCOC(=O)c1nc(Nc2ccc(Nc3ccccc3)cc2)c2ccccc2n1	0	0	0	?	0
COc1ccc2[nH]cc(CCNS(=O)(=O)c3ccc(C)cc3)c2c1	0	0	0	0	0
CCOC(=O)c1cc(-c2ccc3c(c2)OCO3)nc2onc(C)c12	0	-117%	0	0	0
